In PubChem BioAssay (NCATS):
Results filed as inconclusive are left out. Entries that show only a call come without a potency. Activity calls are given as the source filed them. The call rests on the fitted dose curve; in most records, active means well fitted curve in the direction sought with a large enough effect; inconclusive means small, poorly fitted or top-dose-only effect, or another doubt; inactive means no such curve, though single readings can be large; an effect the other way counts as inactive or inconclusive.

assay: Primary qHTS for inhibitors of nuclear receptor binding SET domain protein 2 (NSD2) in an isogenic RCH-ACV NSD2 p.E1099K mutant (9B) (AID 1645876); conditions: RCH-ACV NSD2 E1099K (9B) viability, CellTiter-Glo, 72 h; series mostly up to 44.9 µM
Further: nearly all actives have a fitted effect of over 70% in size.

SMILES | activity change, negative = viability loss | Potency | outcome
CC1(C)CC[C@]2(C(=O)O[C@@H]3O[C@H](CO)[C@@H](O)[C@H](O)[C@H]3O)CC[C@]3(C)C(=CCC4[C@@]5(C)CC[C@H](O[C@H]6O[C@H](CO)[C@@H](O)[C@H](O[C@@H]7O[C@H](CO)[C@@H](O)[C@H](O)[C@H]7O)[C@H]6O)C(C)(C)C5CC[C@]43C)[C@@H]2C1 (stereo not given in full) | 3.49% [at 9.23 µM] (inactive) |  | 
CC(=O)OCC(Cc1ccccc1)NC(=O)C(Cc1ccccc1)NC(=O)c1ccccc1 (stereo not given) |  | inactive | 
CC(C)c1ccc2c(c1)C(=O)CC1C(C)(C(=O)O)CCCC21C (stereo not given) |  | inactive | 
CC(=O)OCC1OC(O[C@H]2CC[C@@]3(C)C(CC[C@]4(C)C3CC=C3[C@@H]5CC(C)(C)CC[C@]5(C(=O)O)CC[C@]34C)[C@]2(C)CO)C(O)C(O)C1OC1OC(C)C(O)C(OC2OCC(O)C(O)C2O)C1O (stereo not given in full) | -15.5% [at 9.23 µM] (inactive) |  | 
COc1cc(C[C@@]2(O)CO[C@@H](c3ccc(O[C@@H]4O[C@H](CO)[C@@H](O)[C@H](O)[C@H]4O)c(OC)c3)[C@H]2CO)ccc1O |  | inactive | 
CC1(C)CCC2(C(=O)O)CCC3(C)C(=CCC4C5(C)CCC(O)C(C)(CO)C5C(O)CC43C)C2C1 (stereo not given) |  | inactive | 
O=C(C[C@@H]1C(C(=O)O)=CO[C@@H](O[C@@H]2O[C@H](CO)[C@@H](O)[C@H](O)[C@H]2O)/C1=C\CO)OCCc1ccc(O)cc1 |  | inactive | 
C[C@@H]1O[C@@H](O[C@H]2[C@H](O[C@H]3[C@H](O[C@H]4CC[C@@]5(C)C(CC[C@]6(C)C5CC=C5[C@@H]7CC(C)(C)C[C@@H](O)[C@]7(C)CC[C@]56C)[C@@]4(C)CO)O[C@H](C(=O)O)[C@@H](O)[C@@H]3O)O[C@H](C(=O)O)[C@H](O)[C@@H]2O)[C@H](O)[C@H](O)[C@H]1O (stereo not given in full) | 4.66% [at 9.23 µM] (inactive) |  | 
CC1(C)C2CC[C@@]34CC(CC[C@H]3[C@]2(C)CC[C@@H]1O[C@@H]1O[C@H](CO)[C@@H](O)[C@H](O)[C@H]1O)[C@](C)(O)C4 (stereo not given in full) |  | inactive | 
C[C@@H]1CC[C@]2(C(=O)O[C@@H]3O[C@H](CO[C@@H]4O[C@H](CO)[C@@H](O[C@@H]5O[C@@H](C)[C@H](O)[C@@H](O)[C@H]5O)[C@H](O)[C@H]4O)[C@@H](O)[C@H](O)[C@H]3O)CC[C@]3(C)C(=CCC4[C@@]5(C)C[C@@H](O)[C@H](O)[C@@](C)(CO)C5CC[C@]43C)C2[C@H]1C (stereo not given in full) |  |  | inactive [at 9.23 µM]
CC(C)/C=C1/NC(=O)C(C(C)C)n2c1nc1c(O)cccc1c2=O (stereo not given) |  | inactive | 

assay: Primary qHTS for inhibitors of nuclear receptor binding SET domain protein 2 (NSD2) in an RCH-ACV wild type WT cells (2C) (AID 1645877); conditions: RCH-ACV (leukaemia line) NSD2 WT (2C) viability, CellTiter-Glo, 72 h; series mostly up to 44.9 µM

SMILES | Potency | outcome | activity change, negative = cell killing
O=C(OC[C@H]1O[C@H](O[C@H]2CO[C@H](CO)[C@@H](O)[C@@H]2O)[C@H](O)[C@@H](O)[C@H]1O)c1ccccc1 | inactive |  | 
CC1(C)COC(=O)[C@@H]1O[C@@H]1O[C@H](CO)[C@@H](O)[C@H](O)[C@H]1O | inactive |  | 
CCOC(=O)C(CCc1ccccc1)NC(C)C(=O)N1Cc2ccccc2CC1C(=O)O (stereo not given) | inactive |  | 
C=CC1(C)C=C2CC[C@H]3[C@@](C)(C(=O)O)CCC[C@]3(C)C2CC1 (stereo not given in full) | inactive |  | 
CN1CCN(C(=O)c2cc3cc(Cl)ccc3[nH]2)CC1 | inactive |  | 
CC(=O)OCC1=C[C@@H]2OC(=O)C3=CO[C@@H](O[C@@H]4O[C@H](CO)[C@@H](O)[C@H](O)[C@H]4O)[C@H]1[C@@H]32 | inactive |  | 
CC1(CO)CCCC2(C)C3COC(=O)C3=CC(O)C12 (stereo not given) | inactive |  | 
CC(C/C=C/C(C)(C)O)C1CCC(C)(O)C(O)C1 (stereo not given) | inactive |  | 
C=CC(C)(CC/C=C(\C)C(=O)OC)OC1OC(COC(=O)CC(C)(O)CC(=O)O)C(O)C(O)C1O (stereo not given) | inactive |  | 
C/C=C/C=C/C(O)=C1/C(=O)[C@]2(C)C(=O)[C@@](C)(O)[C@H]1[C@H]([C@@]1(C)OC(=O)C(C)=C1O)[C@H]2C(=O)CC/C=C/C | inactive |  | 
COC(=O)C1=COC(OC2OC(CO)C(O)C(O)C2O)C2C(COC(=O)/C=C/c3ccc(O)cc3)C(O)C(O)C12 (stereo not given) | inactive |  | 
CC(=O)/C=C/C1C(C)CC(O[C@@H]2O[C@H](CO)[C@@H](O)[C@H](O)[C@H]2O)CC1(C)C (stereo not given in full) | inactive |  | 
COc1cc(C)c(C(=O)NC2C(C)OC(OC3CCC(C)C4C3C=C(C)C3/C(C)=C\CC/C(C)=C/C5(C)C=C(C(=O)O)C(C)CC56OC(=O)/C(=C(\O)C34C)C6=O)C(O)C2(C)O)c(O)c1 (stereo not given) |  | inactive [at 9.23 µM] | 
COC(=O)C1=COC(OC2OC(CO)C(O)C(O)C2O)C2C(COC(=O)/C=C/c3ccc(O)c(O)c3)C(O)C(O)C12 (stereo not given) | inactive |  | 
CC(O)C1CCC2C3CCC4CC(OC5OC(C(=O)O)C(O)C(O)C5O)CCC4(C)C3CCC12C (stereo not given) | inactive |  | 
COC(=O)C1(O)C(OC(C)=O)CCC2C3(CC(c4ccoc4)OC3=O)C(C)=CCC21C(=O)OC (stereo not given) | inactive |  | 
CC(=O)C1CCC(=O)N1Cc1ccccc1 (stereo not given) | inactive |  | 
CC(=O)O[C@@H]1[C@H](OC(C)=O)C[C@@]2(C)C(CC[C@@H](C)[C@]23Cc2c(O)cc4c(c2O3)CN([C@@H](CCC(=O)O)C(=O)O)C4=O)C1(C)C (stereo not given in full) | inactive |  | 
C[C@@H]1O[C@@H](O[C@H]2[C@H](O)[C@@H](O)[C@H](OC(=O)[C@]34CCC(C)(C)C[C@H]3C3=CCC5[C@@]6(C)CC[C@H](O[C@@H]7O[C@H](C(=O)O)[C@@H](O)[C@H](O)[C@H]7O)C(C)(C)C6CC[C@@]5(C)[C@]3(C)CC4)O[C@@H]2CO)[C@H](O)[C@H](O)[C@H]1O (stereo not given in full) |  |  | -1.6% [at 9.23 µM] (inactive)
CC1(C)CC2C(O)C3=C(CC(C)(O)C2C1)C(=O)OC3 (stereo not given) | inactive |  | 

SMILES | Potency | outcome | activity change, negative = cell killing
CC1=C[C@H](O)[C@H]2C(C)(C)CCC[C@]2(C)[C@@]1(O)CO | inactive |  | 
CC1=C2C(=O)C=C(CO)C2C2OC(=O)C(CS(=O)(=O)O)C2C(OC(=O)Cc2ccc(O)cc2)C1 (stereo not given) | inactive |  | 
C=C1[C@H](OC(C)=O)[C@H]2[C@@H](OC(C)=O)C(C)C[C@]2(OC(C)=O)C(=O)[C@H](C)/C=C/C(C)(C)C(=O)[C@H](OC(=O)C(C)C)[C@H]1OC(C)=O (stereo not given in full) | inactive |  | 
CC1(C)CC[C@]2(C(=O)O)CC[C@]3(C)C(=CCC4[C@@]5(C)CC[C@H](O)C(C)(C)C5CC[C@]43C)C2C1 (stereo not given in full) | inactive |  | 
CC(/C=C/C=C(\C)C(=O)O[C@@H]1O[C@H](CO[C@@H]2O[C@H](CO)[C@@H](O)[C@H](O)[C@H]2O)[C@@H](O)[C@H](O)[C@H]1O)=C\C=C\C=C(C)\C=C\C=C(/C)C(=O)O[C@@H]1C[C@](O)(C(=O)O)C[C@@H](O)[C@H]1OC(=O)/C=C/c1ccc(O)c(O)c1 |  |  | -16.8% [at 9.23 µM] (inactive)
CC(=O)OCC1=CCC2C(C)(C)CCCC2(C)C12CCC(C)(CC(=O)O)O2 (stereo not given) | inactive |  | 
CCC/C=C/C=C/C1CC(O)C(O)C(=O)C1CO (stereo not given) | inactive |  | 
CC1(C)CC[C@]2(C(=O)O)[C@H](O)C[C@]3(C)C(=CCC4[C@@]5(C)CC[C@H](O[C@@H]6OC[C@@H](O)[C@H](O)[C@H]6O)[C@@](C)(C(=O)O)C5CC[C@]43C)[C@@H]2C1 (stereo not given in full) | inactive |  | 
CC1(C)CC[C@]2(C(=O)O[C@@H]3O[C@H](CO)[C@@H](O)[C@H](O)[C@H]3O)CC[C@]3(C)C(=CCC4[C@@]5(C)CC[C@H](O[C@H]6O[C@H](CO)[C@@H](O)[C@H](O[C@@H]7O[C@H](CO)[C@@H](O)[C@H](O)[C@H]7O)[C@H]6O)C(C)(C)C5CC[C@]43C)[C@@H]2C1 (stereo not given in full) |  |  | 2.79% [at 9.23 µM] (inactive)
CC(=O)OCC(Cc1ccccc1)NC(=O)C(Cc1ccccc1)NC(=O)c1ccccc1 (stereo not given) | inactive |  | 
CC(C)c1ccc2c(c1)C(=O)CC1C(C)(C(=O)O)CCCC21C (stereo not given) | inactive |  | 
CC(=O)OCC1OC(O[C@H]2CC[C@@]3(C)C(CC[C@]4(C)C3CC=C3[C@@H]5CC(C)(C)CC[C@]5(C(=O)O)CC[C@]34C)[C@]2(C)CO)C(O)C(O)C1OC1OC(C)C(O)C(OC2OCC(O)C(O)C2O)C1O (stereo not given in full) |  |  | -24% [at 9.23 µM] (inactive)
COc1cc(C[C@@]2(O)CO[C@@H](c3ccc(O[C@@H]4O[C@H](CO)[C@@H](O)[C@H](O)[C@H]4O)c(OC)c3)[C@H]2CO)ccc1O | inactive |  | 
CC1(C)CCC2(C(=O)O)CCC3(C)C(=CCC4C5(C)CCC(O)C(C)(CO)C5C(O)CC43C)C2C1 (stereo not given) | inactive |  | 
O=C(C[C@@H]1C(C(=O)O)=CO[C@@H](O[C@@H]2O[C@H](CO)[C@@H](O)[C@H](O)[C@H]2O)/C1=C\CO)OCCc1ccc(O)cc1 | inactive |  | 
C[C@@H]1O[C@@H](O[C@H]2[C@H](O[C@H]3[C@H](O[C@H]4CC[C@@]5(C)C(CC[C@]6(C)C5CC=C5[C@@H]7CC(C)(C)C[C@@H](O)[C@]7(C)CC[C@]56C)[C@@]4(C)CO)O[C@H](C(=O)O)[C@@H](O)[C@@H]3O)O[C@H](C(=O)O)[C@H](O)[C@@H]2O)[C@H](O)[C@H](O)[C@H]1O (stereo not given in full) |  |  | 2.89% [at 9.23 µM] (inactive)
CC1(C)C2CC[C@@]34CC(CC[C@H]3[C@]2(C)CC[C@@H]1O[C@@H]1O[C@H](CO)[C@@H](O)[C@H](O)[C@H]1O)[C@](C)(O)C4 (stereo not given in full) | inactive |  | 
C[C@@H]1CC[C@]2(C(=O)O[C@@H]3O[C@H](CO[C@@H]4O[C@H](CO)[C@@H](O[C@@H]5O[C@@H](C)[C@H](O)[C@@H](O)[C@H]5O)[C@H](O)[C@H]4O)[C@@H](O)[C@H](O)[C@H]3O)CC[C@]3(C)C(=CCC4[C@@]5(C)C[C@@H](O)[C@H](O)[C@@](C)(CO)C5CC[C@]43C)C2[C@H]1C (stereo not given in full) |  | inactive [at 9.23 µM] | 
CC(C)/C=C1/NC(=O)C(C(C)C)n2c1nc1c(O)cccc1c2=O (stereo not given) | inactive |  | 
